Laboratory results: PubChem BioAssay AID1835 (Johns Hopkins Ion Channel Center, 2009)
The whole screen tested about 2,400 compounds, of which about 750 (31%) were called active. Some of the results follow. Values without a mark were called inactive.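 How the source made its calls: active means median signal gain over dofetilide-blocked control wells reaching their mean plus 3 SD, so readout 1 at least 0; inactive means the rest.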

What follows are compounds tested against Voltage-gated inwardly rectifying potassium channel KCNH2 (Homo sapiens) (UniProt Q12809) (assay: hERG protection against dofetilide inhibition, confirmation, cell-based, thallium flux, duplicate retest, dofetilide IC70 (AID 1835)). Conditions: hERG cell line, FluxOR thallium flux, dofetilide-blocked; at 10 µM; active compounds read high.
Sequence of Voltage-gated inwardly rectifying potassium channel KCNH2 (Homo sapiens) (Q12809 whole entry, looked up): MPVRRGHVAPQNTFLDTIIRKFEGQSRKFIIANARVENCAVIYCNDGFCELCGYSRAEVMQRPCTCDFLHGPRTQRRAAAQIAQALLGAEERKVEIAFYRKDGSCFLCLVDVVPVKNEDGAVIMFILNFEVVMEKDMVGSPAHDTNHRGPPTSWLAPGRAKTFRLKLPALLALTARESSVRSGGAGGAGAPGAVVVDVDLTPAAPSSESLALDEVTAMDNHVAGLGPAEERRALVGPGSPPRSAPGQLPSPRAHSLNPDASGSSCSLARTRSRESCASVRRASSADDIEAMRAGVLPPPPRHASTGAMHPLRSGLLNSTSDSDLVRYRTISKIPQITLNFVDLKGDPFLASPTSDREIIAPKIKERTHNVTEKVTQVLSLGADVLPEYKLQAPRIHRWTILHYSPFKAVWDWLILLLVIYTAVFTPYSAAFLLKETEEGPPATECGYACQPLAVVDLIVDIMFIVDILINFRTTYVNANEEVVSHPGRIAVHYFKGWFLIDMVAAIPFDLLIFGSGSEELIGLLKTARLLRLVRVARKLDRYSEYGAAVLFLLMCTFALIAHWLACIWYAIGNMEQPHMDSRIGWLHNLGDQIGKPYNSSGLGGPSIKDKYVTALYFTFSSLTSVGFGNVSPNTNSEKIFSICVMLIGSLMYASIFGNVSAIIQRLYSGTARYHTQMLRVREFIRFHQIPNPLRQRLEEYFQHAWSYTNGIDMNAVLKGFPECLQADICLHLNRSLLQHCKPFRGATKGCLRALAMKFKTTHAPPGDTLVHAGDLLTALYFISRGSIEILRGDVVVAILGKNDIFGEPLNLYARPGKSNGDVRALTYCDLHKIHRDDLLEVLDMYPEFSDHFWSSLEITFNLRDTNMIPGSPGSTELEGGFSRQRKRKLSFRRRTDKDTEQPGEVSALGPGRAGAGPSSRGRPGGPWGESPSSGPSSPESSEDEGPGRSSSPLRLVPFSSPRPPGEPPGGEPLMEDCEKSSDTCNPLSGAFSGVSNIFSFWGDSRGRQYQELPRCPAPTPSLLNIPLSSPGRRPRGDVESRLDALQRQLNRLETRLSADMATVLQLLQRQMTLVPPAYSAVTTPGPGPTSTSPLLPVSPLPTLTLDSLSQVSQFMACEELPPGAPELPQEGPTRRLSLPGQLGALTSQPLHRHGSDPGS
O=c1[nH]c(SCc2cccc(Cl)c2)nc2ccccc12 gave an activity increase over dofetilide control, less the hit threshold of -14%.
For O=C(O)CN1C(=O)C(=O)N(Cc2ccc(C(F)(F)F)cc2)C1=O, the activity increase over dofetilide control, less the hit threshold was 6% (active).
For Cc1ccc(SCc2ccc(C(=O)N3CCCC3)cc2)cc1, the activity increase over dofetilide control, less the hit threshold was 9% (active).
O=C(NCc1ccco1)c1ccc(OCC2CCCO2)cc1 (stereo not given) showed an activity increase over dofetilide control, less the hit threshold of -22%.
In the case of CC/C(=N\NC(=S)Nc1cccc(C)c1)c1ccccc1, the activity increase over dofetilide control, less the hit threshold is reported as -1%.
Cc1ccc(-n2nc(C)c3c2OC(N)=C(C#N)C3c2ccoc2)cc1 (stereo not given) showed an activity increase over dofetilide control, less the hit threshold of -19%.
CSc1ccccc1C(=O)NCc1ccc(C)cc1 showed an activity increase over dofetilide control, less the hit threshold of -16%.
O=C(Cc1ccccc1)Nn1c(-c2ccccc2)nc2ccccc2c1=O showed an activity increase over dofetilide control, less the hit threshold of -15%.
For O=C(Nc1ccc(-c2csc(Nc3cccc(C(F)(F)F)c3)n2)cc1)c1ccccc1, the activity increase over dofetilide control, less the hit threshold was -25%.
In the case of CCC1(c2ccc(Cl)cc2)NC(=S)N(c2ccccc2)N1 (stereo not given), the activity increase over dofetilide control, less the hit threshold is reported as 96% (active).
In the case of COc1cccc(NC(=S)NC(C)c2ccc(OC)c(OC)c2)c1 (stereo not given), the activity increase over dofetilide control, less the hit threshold is reported as -24%.
O=C(NC(=S)N1CCN(c2ccccc2)CC1)c1c(F)cccc1F showed an activity increase over dofetilide control, less the hit threshold of -9%.
For CS(=O)(=O)Nc1cccc(-c2cn3ccccc3n2)c1, the activity increase over dofetilide control, less the hit threshold was -13%.
For Cn1c(O)c(N=Nc2nc(-c3ccccc3)cs2)c2ccccc21, the activity increase over dofetilide control, less the hit threshold was 65% (active).
For O=C(Nc1nc(=O)c2ccccc2s1)c1ccc(Cl)cc1, the activity increase over dofetilide control, less the hit threshold was 46% (active).
With O=C(Nc1ccc(N2CCN(C(=O)c3ccc(Cl)cc3)CC2)cc1)c1ccc([N+](=O)[O-])o1 the activity increase over dofetilide control, less the hit threshold was -11%.
COc1cc(/C=C2/C(=O)NN(c3ccccc3)C2=O)cc(Br)c1O was tested, and the activity increase over dofetilide control, less the hit threshold was -25%.
Cc1c(C(=O)N/N=C/c2ccccn2)nnn1-c1nonc1N was tested, and the activity increase over dofetilide control, less the hit threshold was -14%.
COc1cc(OC)cc(C(=O)O/N=C(\N)c2cccc(C)c2)c1 gave an activity increase over dofetilide control, less the hit threshold of -14%.
CCOC(=O)C(C)Sc1nc2c(c(-c3cccs3)c1C#N)CCC2 (stereo not given) was tested, and the activity increase over dofetilide control, less the hit threshold was 1% (active).
Compound Cc1ccc(OCC(=O)Nn2cnc3ccccc32)cc1 has an activity increase over dofetilide control, less the hit threshold of -11%.
CC12CCC(C(=O)OC3CCCCC3)(OC1=O)C2(C)C (stereo not given) gave an activity increase over dofetilide control, less the hit threshold of -17%.
Work on O=C(Nn1cnnc1)c1ccncc1 yielded an activity increase over dofetilide control, less the hit threshold of -14%.
Compound CC(C)Oc1cc(S(=O)(=O)N2CCCCC2)ccc1N has an activity increase over dofetilide control, less the hit threshold of -18%.
CCCCNC(=O)CC(NS(=O)(=O)c1ccc(C)cc1)c1ccco1 (stereo not given) was tested, and the activity increase over dofetilide control, less the hit threshold was -13%.
With S=c1[nH]cnc2scc(-c3ccccc3)c12 the activity increase over dofetilide control, less the hit threshold was 51% (active).
Work on COc1ccc(N(CC(=O)N2CCN(Cc3ccccc3)CC2)S(C)(=O)=O)cc1 yielded an activity increase over dofetilide control, less the hit threshold of -16%.
C=CCNC(=O)c1ccccc1NC(=O)COc1ccc(OC)cc1 was tested, and the activity increase over dofetilide control, less the hit threshold was -2%.
With O=C(/C=C/c1ccccc1)c1cc(Br)ccc(=O)c1O the activity increase over dofetilide control, less the hit threshold was 19% (active).
Compound COc1ccccc1NC(=O)C1CCCN1C(=O)Nc1ccc(F)cc1 (stereo not given) has an activity increase over dofetilide control, less the hit threshold of -14%.
With NC(=O)c1cccnc1Nc1cccc([N+](=O)[O-])c1 the activity increase over dofetilide control, less the hit threshold was 10% (active).
In the case of O=C(COc1ccc2c3c(c(=O)oc2c1)CCC3)NCC1CCC(C(=O)O)CC1 (stereo not given), the activity increase over dofetilide control, less the hit threshold is reported as -7%.
For O=C(Nc1cccc(N=Cc2cc(Cl)cc(Br)c2O)c1)c1ccco1, the activity increase over dofetilide control, less the hit threshold was 6% (active).
COC(=O)Cn1c(=O)c(=O)n(CC(=O)OC)c2ccccc21 showed an activity increase over dofetilide control, less the hit threshold of -15%.
For Nn1c(SCC(=O)Nc2ccccc2F)nnc1C1CCCCC1, the activity increase over dofetilide control, less the hit threshold was -10%.
For CCOc1ccccc1NC(=O)C(=O)CC(=O)c1ccc(OC)cc1, the activity increase over dofetilide control, less the hit threshold was 16% (active).
With CC1CCCC(C)N1S(=O)(=O)c1ccc(NC(=O)CCn2cnc3ccccc3c2=O)cc1 (stereo not given) the activity increase over dofetilide control, less the hit threshold was -12%.
With O=S(=O)(NC(=S)NC1CCCCC1)c1ccc(Cl)cc1 the activity increase over dofetilide control, less the hit threshold was 10% (active).
c1ccc2oc(-c3ccn[nH]3)cc2c1 gave an activity increase over dofetilide control, less the hit threshold of -10%.
With O=C(NC(=S)Nc1ccc(C(F)(F)F)cc1)c1csnn1 the activity increase over dofetilide control, less the hit threshold was 60% (active).
Work on Cc1ccc(NC2=CC(=O)OC(C)C2)cc1 (stereo not given) yielded an activity increase over dofetilide control, less the hit threshold of -4%.
Work on COc1cc2c(cc1OC)C(c1ccc([N+](=O)[O-])cc1)N(C(C)=O)CC2 (stereo not given) yielded an activity increase over dofetilide control, less the hit threshold of -36%.
O=C(NC(=S)Nc1cccnc1)c1cc2ccccc2o1 was tested, and the activity increase over dofetilide control, less the hit threshold was 21% (active).
Work on CC(C)(C)OC(=O)C(Cl)(C(=O)OC(C)(C)C)c1ccc2nnnn2n1 yielded an activity increase over dofetilide control, less the hit threshold of -27%.
CCOC(=O)/C(C)=N/NC(=O)c1ccc([N+](=O)[O-])cc1 was tested, and the activity increase over dofetilide control, less the hit threshold was 17% (active).
For Cc1nn(-c2ccccc2)c(C)c1S(=O)(=O)O, the activity increase over dofetilide control, less the hit threshold was -6%.
With O=C(O)c1ccc(CNC(=O)C23CC4CC(CC(C4)C2)C3)cc1 the activity increase over dofetilide control, less the hit threshold was -3%.
C=CCN(CC=C)C(=S)NC(=O)c1ccc(-c2ccccc2)cc1 gave an activity increase over dofetilide control, less the hit threshold of -2%.
In the case of CSC(=S)N/N=C(\C)c1ccccc1, the activity increase over dofetilide control, less the hit threshold is reported as 35% (active).
In the case of CCOc1cccc(/C=N/NC(=O)c2ccc3c(c2)OCCO3)c1O, the activity increase over dofetilide control, less the hit threshold is reported as -10%.
Compound COc1ccccc1C(=O)Nc1ccnn1C1CCN(C(=O)c2ccoc2C)CC1 has an activity increase over dofetilide control, less the hit threshold of -7%.
Cc1ccsc1CN(C(=O)c1ccc([N+](=O)[O-])cc1)C1CCS(=O)(=O)C1 (stereo not given) was tested, and the activity increase over dofetilide control, less the hit threshold was -5%.
COc1ccc(NC(=O)C2CCN(S(=O)(=O)c3cn(C)nc3C)CC2)cc1 gave an activity increase over dofetilide control, less the hit threshold of -12%.
With COc1ccc(NC(=O)N2CCN(c3ccc([N+](=O)[O-])cc3)CC2)cc1OC the activity increase over dofetilide control, less the hit threshold was -14%.
With O=C(CSc1nc2ccc(NC(=O)c3ccccc3C(=O)O)cc2s1)Nc1c(Cl)cccc1Cl the activity increase over dofetilide control, less the hit threshold was 0%.
C/C(=N\NC(=S)Nc1c(C)cccc1C)c1cc2ccccc2o1 was tested, and the activity increase over dofetilide control, less the hit threshold was -5%.
In the case of Cc1cc(C)c(C(=O)c2ccc(C(=O)N3CCCCC3)cc2)c(C)c1, the activity increase over dofetilide control, less the hit threshold is reported as 23% (active).
COC(=O)C1=NN(C(=O)c2ccc(C)cc2)C(O)(c2ccc(Cl)cc2)C1 (stereo not given) was tested, and the activity increase over dofetilide control, less the hit threshold was 92% (active).
COc1ccc(S(=O)(=O)Nc2cccnc2)cc1 was tested, and the activity increase over dofetilide control, less the hit threshold was -11%.
For CCC1CCCCN1C(=S)NC(=O)c1ccc([N+](=O)[O-])cc1 (stereo not given), the activity increase over dofetilide control, less the hit threshold was 28% (active).
With CC(C)CCn1c(=S)[nH]c2ncccc2c1=O the activity increase over dofetilide control, less the hit threshold was -1%.
For CC1(C)CC(NC(=O)c2ccc(Cl)cc2Cl)CC(C)(C)N1, the activity increase over dofetilide control, less the hit threshold was 2% (active).
In the case of COc1ccc(CCNC(=O)c2ccc3c(c2)OCO3)cc1, the activity increase over dofetilide control, less the hit threshold is reported as -16%.
Work on COc1ccc(OC)c(NC(=O)C(=S)NC2CCCCC2)c1 yielded an activity increase over dofetilide control, less the hit threshold of -2%.
O=C(NC(=S)N1CCCC1)c1ccc(Cl)cc1 gave an activity increase over dofetilide control, less the hit threshold of 0%.
